Compounds with a hit are over-represented: about 4.6% of the library has one in this group of screens.
TIM10 inh: inhibits growth of TIM10 yeast strain; AID 463195; actives 1.4% (n = 330,000); S. cerevisiae TIM10 strain growth, BacTiter-Glo luminescence, 24 h; inhibition, % at 10 µM;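 active means inhibition of 40% or more at the single tested concentration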;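 further: wild-type TIM10 isogenic control strain grown at permissive 25 °C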
SKKanGAS inh: blocks kanamycin growth of S. pyogenes SKKanGAS strain; AID 1662; BacTiter-Glo, 6 h; inhibition, % at 7.5 µM; actives 1.3% (n = 300,000);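 active means mean replicate score, as percent of positive control median, at least 50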;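 further: strain carries kanamycin resistance gene driven by streptokinase promoter and grows in 40 µg/ml kanamycin; loss of luminescence reflects streptokinase promoter inhibition or plain growth inhibition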
PfHsp90 set2: growth inhibition of yeast expressing Plasmodium Hsp90; actives 0.32% (n = 310,000); AID 504621; inhibition, % at 9.4 µM; S. cerevisiae expressing PfHsp90, BacTiter-Glo ATP, 48 h; yeast lacking PDR1 and PDR3 efflux regulators;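 active means every replicate shows inhibition above about 80%, whatever the replicate mean, limit read from the data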
tim10-1 inh: inhibits growth of tim10-1 mutant yeast | S. cerevisiae tim10-1 ts strain growth, BacTiter-Glo, 24 h | inhibition, % at 20 µM | actives 2.2% (n = 330,000);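 active means inhibition of at least 40%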;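 further: mutant grown at 25 °C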
NALP3 yeast inh: NALP3 inhibition in yeast | Yeast reconstituted NLRP3/ASC/caspase-1, beta-gal luminescence, 24 h | inhibition, % at 10 µM | actives 0.39% (n = 330,000) | AID 2825;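 active means inhibition of 50% or more; inactive means inhibition below 50%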
tim23-1 inh: growth inhibitors of tim23-1 mutant yeast; S. cerevisiae tim23-1 growth, BacTiter-Glo luminescence, 24 h; inhibition, % at 20 µM; actives 1.3% (n = 330,000); AID 463212;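 active means growth inhibition of the mutant yeast at or above 50%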;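 further: temperature-sensitive mutant grown at 25 °C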
tim23-1 confirm: tim23-1 yeast growth inhibition, confirmed. shares compounds with tim23-1 inh. inhibition, % at 20 µM. actives 83% (n = 4,400). S. cerevisiae tim23-1 growth, BacTiter-Glo luminescence, 24 h;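 active means inhibition above about 39% in either of two replicate wells at 20 µM, limit read from the data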;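 further: temperature-sensitive tim23-1 mutant grown at 25 °C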
Large screens that a line does not name were inactive (follow-up assays come after a bar, where shown).

COc1ccc(N2CCC(CNC(=S)Nc3cccc(OC)c3)C2)cc1 (stereo unspecified)	none (no result: PfHsp90 set2)
Cc1ccc(S(=O)(=O)N2CCN(C(=O)C3COc4ccccc4O3)CC2)cc1C (stereo unspecified)	none (no result: PfHsp90 set2)
Oc1ccc2ccccc2c1C=Nc1ccccc1Br	tim23-1 inh 53 | tim23-1 confirm 51
Cc1[nH]cnc1CSCc1ccc(Cl)cc1	none
COc1ccc(N2CCN(C(c3ccccc3)c3nnnn3Cc3ccc(F)cc3)CC2)cc1 (stereo unspecified)	none
CCOC(=O)c1c(C)oc2c1c(C(c1ccccc1)N1CCOCC1)c(O)c1ccccc12 (stereo unspecified)	SKKanGAS inh 67, tim23-1 inh 66 (no result: PfHsp90 set2) | tim23-1 confirm 43
C(=C\c1ccccc1)/C=N/Nc1nc2ccccc2[nH]1	tim23-1 inh 51 | tim23-1 confirm 48
CCCCCOc1ccc(C(=O)NCC2(c3ccccc3)CCOCC2)cc1	tim23-1 inh 51 | tim23-1 confirm 46
CCCCOc1ccc(C(=O)NCC2(c3ccccc3)CCOCC2)cc1	none (no result: PfHsp90 set2)
Cc1ccc(C(=O)Oc2cc(C)n(C)c(=O)c2)cc1	none
O=C(Nc1ccc2oc(-c3ccccc3)nc2c1)c1ccncc1	tim23-1 inh 65 | tim23-1 confirm 67
Cc1c(CNC(=O)C2CCC(=O)N(CCc3ccccc3)C2)cnn1C (stereo unspecified)	none
COc1cccc(CC(=O)Nc2cc(S(=O)(=O)N3CCOCC3)ccc2OC)c1	none (no result: SKKanGAS inh)
Oc1ccccc1-c1cc(-c2ccc(F)cc2)n[nH]1	tim23-1 inh 68 | tim23-1 confirm 61
COC(=O)c1c(NS(=O)(=O)Cc2ccccc2)sc2c1CCCC2	tim23-1 inh 58 | tim23-1 confirm 52
O=[N+]([O-])c1cccc(NC(=S)N2CCc3ccccc3C2)c1	tim23-1 inh 52 | tim23-1 confirm 55
COc1ccc(/C=N/NC(=O)c2ccncc2)cc1Cn1nc([N+](=O)[O-])c(Br)c1C	none
O=S(=O)(CCN1CCN(c2ccccc2O)CC1)c1cc(Cl)ccc1Cl	tim23-1 inh 50 (no result: SKKanGAS inh) | tim23-1 confirm inactive
Cc1cccc(Oc2sc(C(=O)c3ccccc3)c(N)c2C#N)c1	tim23-1 inh 55 | tim23-1 confirm 42
O=C(Nc1cccc(O)c1)c1ccccc1[N+](=O)[O-]	none
O=C1C(=O)N(c2nccs2)C(c2ccccc2F)/C1=C(\O)c1ccc2c(c1)OCCO2 (stereo unspecified)	none
Cc1ccc(-c2nnc(NC3CCCC3)s2)cc1	tim23-1 inh 53 | tim23-1 confirm 42
Oc1ccccc1-c1cc(-c2ccccc2)n[nH]1	tim23-1 inh 71 (no result: SKKanGAS inh) | tim23-1 confirm 60
C=CCNc1nc2ccccc2nc1NS(=O)(=O)c1ccc(Br)cc1	tim23-1 inh 50 | tim23-1 confirm 54
O=[N+]([O-])c1cccc(-c2nnc(-c3ccccc3)o2)c1	none
COc1ccc(C(=O)N/N=C/c2ccc(OC)c(COc3ccc(F)cc3F)c2)cc1	tim23-1 inh 55 | tim23-1 confirm 40
COc1ccccc1NC(=O)CN1CCN(CC(=O)Nc2ccc(Cl)c(C(F)(F)F)c2)CC1	none (no result: TIM10 inh, SKKanGAS inh, tim10-1 inh, NALP3 yeast inh, tim23-1 inh)
Cc1ccc(-c2c3c(nc4sc(C(N)=O)c(N)c24)CCCC3)o1	tim23-1 inh 50 | tim23-1 confirm 48
COc1cccc(NC(=O)CN2CCc3ccccc3C2)c1	none
N/C(=N\OC(=O)c1ccccc1)c1cccnc1	none (no result: PfHsp90 set2)
Cc1ccc(C(=O)OC(C)C(=O)NC2CCCCC2C)cc1S(=O)(=O)N1CCCCC1 (stereo unspecified)	none
COc1ccc(-c2csc(NS(=O)(=O)c3ccc([N+](=O)[O-])cc3)n2)cc1	tim23-1 inh 84 | tim23-1 confirm inactive

Screening data deposited in PubChem by several laboratories.
